Source: PubChem (several laboratories)
Most compounds without a hit are left out; they make up all but 0.51% or so of the library.
E coli growth-1 = blocks Escherichia coli growth; OD600, 23 h; stronger effect = lower value; OD600 absorbance (concentration not given with the values); actives 0.21% (n = 330,000); AID 1053175;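 active means OD600 absorbance below the run mean of sample wells minus 3.6 SD, in any replicate, cut at about 0.56 in these data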
phage Ecoli inh = E. coli growth loss with phage present; growth absorbance; AID 651602; actives 0.26% (n = 360,000); inhibition, % at 11.9 µM; in the data active means inhibition above about 11%
Tat transport = inhibitors of E. coli Tat protein transport; E. coli MC4100 TorA-mCherry Tat export, fluorescence; inhibition, % at 10 µM; actives 0.036% (n = 340,000); AID 488895;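 active means mean replicate inhibition at least 50% and at least half of replicates individually reaching 50%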;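 further: exported cargo escapes ClpAP degradation while cytoplasmic cargo is degraded and loses fluorescence; 0% = median of neutral control wells and 100% = median of NaSCN control wells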
E coli growth-2 = reduces bacterial viability in AddAB counter-screen | inhibition, % at 11.9 µM | actives 0.27% (n = 330,000) | E. coli V3065 growth, OD600 absorbance, 18 h;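 active means inhibition above the campaign's mean inhibition across all tested compounds plus 3 SD, cut at about 9.9% in these data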;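 further: uninfected addAB+ strain grown without phage in ampicillin broth; 0% = DMSO wells and 100% = ciprofloxacin 0.95 µg/ml wells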
AddAB inh = less growth of phage-infected E. coli with AddAB. E. coli expressing H. pylori AddAB, absorbance growth. inhibition, % at 11.9 µM. actives 0.29% (n = 330,000); in the data active means inhibition above about 12%;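 further: 0% = vehicle wells of infected cells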
AddAB confirm = confirmation screen: growth loss of phage-infected E. coli expressing H. pylori AddAB. shares compounds with AddAB inh. E. coli V3065 expressing H. pylori AddAB, T4 phage, OD; T4 phage with gene 2 nonsense mutations. actives 64% (n = 880). inhibition, % at 11.9 µM;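 active means mean inhibition above a set limit taken from the earlier primary screen, cut at about 13% in these data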;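 further: higher means less bacterial growth since AddAB block lets phage replicate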
RecBCD counter = counter-screen: growth loss of RecBCD+ E. coli with mutant T4 phage | E. coli V66 + mutant T4 phage, OD growth | actives 73% (n = 880) | shares compounds with AddAB inh | inhibition, % at 11.9 µM;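 active means mean inhibition above the mean of solvent-only control wells plus 3 SD, cut at about 4% in these data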;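 further: optical density read after an 18 h incubation at 37 °C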
bact viab count = counter-screen: bacterial growth inhibition; AID 488956; actives 35% (n = 880); bacterial viability, absorbance (AddAB counterscreen); inhibition, % at 11.9 µM; shares compounds with AddAB inh; in the data active means inhibition above about 25%
* = called active by the depositor; . = no result given.

SMILES	E coli growth-1	phage Ecoli inh	Tat transport	E coli growth-2	AddAB inh	AddAB confirm	RecBCD counter	bact viab count
COc1cc(C=c2sc3nc(-c4ccccc4)c(-c4ccccc4)n3c2=O)cc(OC)c1OC	0.74	.	.	.	.	.	.	.
COc1cccc(C=CC(=O)Nc2ccc(OC)nc2)c1	0.64	.	.	.	.	.	.	.
Cc1nnc(SCC(=O)NCc2ccc3c(c2)OCO3)s1	0.68	1	-14	44*	19*	-6	0	-4
CN(C)N=Nc1nc[nH]c1C(N)=O	0.59	7	-5	12*	18*	74*	4.0*	40*
CCn1cc(C(=O)O)c(=O)c2cc(F)c(N3CCN(S(=O)(=O)c4ccc5c(c4)OCCO5)CC3)cc21	0.083*	7	-6	48*	94*	101*	13*	99*
Cc1ccc(C(c2cc(Cl)c3cccnc3c2O)N2CCN(C)CC2)cc1 (stereo not given)	.	.	-2	20*	19*	9	9.4*	2
Cc1ccc(OCC(=O)N2CCc3ccccc32)c([N+](=O)[O-])n1	0.67	8	4	19*	24*	46*	5.4*	43*
CC1(C(=O)N/N=C/c2ccccc2)CC1(Br)Br (stereo not given)	.	-3	2	97*	97*	-2	0	-4
CCn1cc(C(=O)NCc2cccc(F)c2)c(=O)c2cc(F)c(N3CCN(C(=O)c4ccco4)CC3)cc21	0.41*	4	6	70*	95*	98*	1	62*
CC(=O)C(=CN(C)C)C(=O)Nc1ccc(Cl)cc1Cl	0.69	.	.	.	.	.	.	.
CCn1cc(C(=O)O)c(=O)c2cnc(N3CCN(C(=S)Nc4ccccc4Cl)CC3)nc21	0.54	0	-6	84*	97*	98*	0	32*
CC=CC(=O)Nc1cccc(C2=NOC3(C2)CC(C(N)=O)N(C(=O)c2cc([N+](=O)[O-])cc([N+](=O)[O-])c2)C3)c1 (stereo not given)	0.7	.	.	.	.	.	.	.
CCn1c(CCc2ccccc2)n[nH]c1=S	0.67	-3	-2	2	1	.	.	.
CCOc1ccc(NC(=O)NNC(=O)c2ccc3ccccc3c2O)cc1	0.68	11	-8	12*	13*	9	12*	11
O=C(O)COc1ccccc1C=NNc1ccc(S(=O)(=O)N2CCOCC2)cc1[N+](=O)[O-]	0.71	.	.	.	.	.	.	.
NC(=O)NOCc1ccccc1	0.7	4	10	5	98*	-2	1	-4
CC(C)CC(NC(=O)Nc1cccc(Cl)c1)C(=O)O (stereo not given)	0.69	.	.	.	.	.	.	.
CCOC(=O)C1C2COc3cc(OC)ccc3C2N2C(=O)N(c3ccc(OC)cc3)C(=O)[C@@]12C (stereo not given in full)	0.68	.	.	.	.	.	.	.
O=c1[nH]c(/C(=N\O)c2ccccc2)no1	.	10	-31	18*	16*	25*	4.3*	21
O=C(/C=C/c1ccc([N+](=O)[O-])cc1)c1cccs1	0.7	3	-1	2	0	.	.	.
O=C(NNC(=O)c1cccc2ccccc12)c1ccc(Cl)cc1Cl	0.7	2	6	.	.	.	.	.
Cc1cc(Cl)ccc1OCCCC(=O)NNC(=O)c1ccccc1O	0.71	10	2	8	17*	8	8.7*	8
O=C(O)CSc1nnc(-c2ccccc2O)n1Cc1ccccc1	0.71	2	12	0	-4	.	.	.
O=[N+]([O-])c1ccc(Nc2ccccc2)c2nonc12	.	0	-7	0	2	.	.	.
COc1ccc(C2C=CCN(C(=O)CC(C)C)CC(=O)N2Cc2ccc(F)cc2)cc1 (stereo not given)	0.67	.	.	.	.	.	.	.
CC(C)CN1CCC(=O)N(C(CN=[N+]=[N-])Cc2ccccc2)CC1 (stereo not given)	0.68	.	.	.	.	.	.	.
Cc1ccc(NC(=O)CN2C(=O)NC(=Cc3ccco3)C2=O)cc1	0.73	.	.	.	.	.	.	.
